Test results as given in PubChem BioAssay (NCI).
The panel holds about 83,000 compounds, 20% with a hit somewhere; the sample as a whole holds those more often.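 Cells were grown in 96-well plates and exposed to the test compound at a single concentration for 48 hours; results are reported as percent growth, with values below 10 considered active.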 Activity calls are given as the source filed them.

Experiments:
Experiment in all cases: NCI-60 one-dose screen, 48 h (100 = growth as untreated, 0 = no growth, -100 = all killed)
Conditions in all cases: 10 µM unless noted
NCI-H226 lung = system: NCI-H226 lung
NCI-H322M lung = system: NCI-H322M lung
HOP-62 NSCLC = system: HOP-62 NSCLC
NCI-H460 lung = system: NCI-H460 lung
NCI-H522 lung = system: NCI-H522 lung
A549/ATCC NSCLC = system: A549/ATCC NSCLC
786-0 renal = system: 786-0 renal
COLO 205 colon = system: COLO 205 colon
DU-145 prostate = system: DU-145 prostate
K-562 leukemia = system: K-562 leukemia
MALME-3M melanoma = system: MALME-3M melanoma
MDA-MB-231 breast = system: MDA-MB-231 breast
RXF 393 renal = system: RXF 393 renal
SF-268 CNS = system: SF-268 CNS
SF-295 CNS = system: SF-295 CNS
SF-539 CNS = system: SF-539 CNS
UACC-257 melanoma = system: UACC-257 melanoma
M14 melanoma = system: M14 melanoma
HCT-15 colon = system: HCT-15 colon

Measured: growth

CC(=O)n1c2ccccc2c2ccccc21
inactive: NCI-H226 lung 115% | NCI-H322M lung 107% | HOP-62 NSCLC 93.8% | NCI-H460 lung 117% | NCI-H522 lung 108% | A549/ATCC NSCLC 107% | 786-0 renal 90.8% | COLO 205 colon 148% | DU-145 prostate 108% | K-562 leukemia 111% | MALME-3M melanoma 126% | MDA-MB-231 breast 126% | RXF 393 renal 144% | SF-268 CNS 115% | SF-295 CNS 96.7% | SF-539 CNS 107% | UACC-257 melanoma 123% | M14 melanoma 103% | HCT-15 colon 112%

O=C1NCN(CCO)CN1
inactive: NCI-H226 lung 105% | NCI-H322M lung 94.2% | HOP-62 NSCLC 85.1% | NCI-H460 lung 105% | NCI-H522 lung 103% | A549/ATCC NSCLC 101% | 786-0 renal 90.4% | COLO 205 colon 120% | DU-145 prostate 117% | K-562 leukemia 111% | MALME-3M melanoma 92.6% | MDA-MB-231 breast 125% | RXF 393 renal 107% | SF-268 CNS 108% | SF-295 CNS 113% | SF-539 CNS 93.3% | UACC-257 melanoma 96.7% | M14 melanoma 96.7% | HCT-15 colon 109%

CCCCCCOc1ccc(/C=N/NC(N)=S)cc1
inactive: NCI-H226 lung 66% | NCI-H322M lung 122% | HOP-62 NSCLC 100% | NCI-H460 lung 92.6% | A549/ATCC NSCLC 88.3% | COLO 205 colon 50.2% | DU-145 prostate 71.9% | K-562 leukemia 17.8% | MALME-3M melanoma 17.9% | MDA-MB-231 breast 29.5% | RXF 393 renal 22.6% | SF-268 CNS 47.2% | SF-539 CNS 16.5% | UACC-257 melanoma 48.2% | M14 melanoma 44.6% | HCT-15 colon 33.9%
active: NCI-H522 lung -64% | 786-0 renal 9.39%

COc1c(C)c2c(c(O)c1C/C=C(\C)CCC(=O)OCCN1CCOCC1)C(=O)OC2
inactive: NCI-H226 lung 50.2% | NCI-H322M lung 33.2% | HOP-62 NSCLC 34.9% | 786-0 renal 24.7% | COLO 205 colon 38.1% | DU-145 prostate 36.4% | K-562 leukemia 25.5% | MALME-3M melanoma 38.8% | MDA-MB-231 breast 37.9% | RXF 393 renal 51.9% | SF-268 CNS 28.9% | SF-295 CNS 18.2% | SF-539 CNS 34.7% | HCT-15 colon 15.5%
active: NCI-H460 lung 2.48% | NCI-H522 lung -3.49% | A549/ATCC NSCLC 5.79% | UACC-257 melanoma 7.21%

CN=C(NC)N/N=C(C)\C=N\NC(=NC)NC
inactive: NCI-H226 lung 98.8% | NCI-H322M lung 107% | HOP-62 NSCLC 100% | NCI-H460 lung 104% | NCI-H522 lung 102% | A549/ATCC NSCLC 100% | 786-0 renal 102% | COLO 205 colon 102% | DU-145 prostate 109% | MALME-3M melanoma 105% | MDA-MB-231 breast 97.8% | SF-268 CNS 99.5% | SF-295 CNS 96.5% | SF-539 CNS 99.1% | UACC-257 melanoma 100% | M14 melanoma 101% | HCT-15 colon 101%

Fc1ccc(-c2nnc(-c3c(-c4ccc(F)cc4)nc4ncccn34)o2)cc1
inactive: NCI-H226 lung 113% | NCI-H322M lung 105% | HOP-62 NSCLC 105% | NCI-H460 lung 111% | NCI-H522 lung 89.1% | A549/ATCC NSCLC 96% | 786-0 renal 93.1% | COLO 205 colon 104% | DU-145 prostate 103% | K-562 leukemia 89.3% | MALME-3M melanoma 121% | MDA-MB-231 breast 122% | RXF 393 renal 97.8% | SF-295 CNS 93% | SF-539 CNS 94.4% | UACC-257 melanoma 107% | M14 melanoma 112% | HCT-15 colon 87.9%

COc1ccc(C2=NN(C(C)=O)C(c3cc(OC)c(OC)c(OC)c3)C2)cc1 (centres undefined)
inactive: NCI-H226 lung 119% | NCI-H322M lung 119% | HOP-62 NSCLC 105% | NCI-H460 lung 108% | NCI-H522 lung 67.7% | A549/ATCC NSCLC 108% | 786-0 renal 108% | COLO 205 colon 108% | DU-145 prostate 107% | K-562 leukemia 75.4% | MALME-3M melanoma 120% | MDA-MB-231 breast 109% | RXF 393 renal 111% | SF-268 CNS 94.4% | SF-295 CNS 95.4% | SF-539 CNS 91.5% | UACC-257 melanoma 113% | M14 melanoma 98.3% | HCT-15 colon 84.6%

COc1ccc2c(c1)C(=O)c1c-2c(OCCCN(C)C)nc2cc(Br)ccc12
active: HCT-15 colon -31.3%
inactive: NCI-H226 lung 57.2% | NCI-H322M lung 80.7% | HOP-62 NSCLC 68% | NCI-H460 lung 36.2% | NCI-H522 lung 61.6% | A549/ATCC NSCLC 24.6% | 786-0 renal 77.2% | COLO 205 colon 64.6% | DU-145 prostate 78.5% | K-562 leukemia 53.1% | MALME-3M melanoma 69.8% | MDA-MB-231 breast 49.9% | RXF 393 renal 43.7% | SF-268 CNS 69% | SF-295 CNS 93.9% | SF-539 CNS 67.6% | UACC-257 melanoma 108% | M14 melanoma 91.8%

O=C(/C=C/c1cc2ccccc2[nH]c1=O)c1ccc(Cl)cc1
inactive: NCI-H226 lung 40.7% | NCI-H322M lung 62.4% | HOP-62 NSCLC 44.4% | A549/ATCC NSCLC 42.1% | 786-0 renal 43% | COLO 205 colon 49.4% | DU-145 prostate 12.4% | K-562 leukemia 17.1% | MALME-3M melanoma 46.4% | MDA-MB-231 breast 32.2% | RXF 393 renal 12.9% | SF-268 CNS 30.7% | SF-295 CNS 42.7% | UACC-257 melanoma 45.3% | M14 melanoma 44.7% | HCT-15 colon 41.6%
active: NCI-H522 lung -57.5%
